“And” between values parts separate entries of the source, which are not always exact repeats. Identical values can stand only once. About 83,000 compounds went through this panel and 20% of them were active in at least one assay; those are over-represented in the sample as a whole.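 Growth was measured after 48 h exposure to one concentration of compound in 96-well plates. Values under 10 count as active.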 The source made the active and inactive calls.
Legend:
Assay in all cases: NCI-60 one-dose screen, 48 h (100 = growth as untreated, 0 = no growth, -100 = all killed)
OVCAR-5 ovarian = conditions: 10 µM
OVCAR-4 ovarian = conditions: 10 µM
SK-OV-3 ovarian = conditions: 10 µM
IGROV1 ovarian = conditions: 10 µM
OVCAR-3 ovarian = conditions: 10 µM
NCI/ADR-RES ovarian = conditions: 10 µM
T-47D breast = conditions: 10 µM
BT-549 breast = conditions: 10 µM
MDA-MB-435 melanoma = conditions: 10 µM
SW-620 colon = conditions: 10 µM
MCF7 breast = test system: MCF7 breast
HCT-116 colon = conditions: 10 µM
OVCAR-8 ovarian = conditions: 10 µM
HS 578T breast = conditions: 10 µM
HCC-2998 colon = conditions: 10 µM
KM12 colon = conditions: 10 µM

Measured: growth

CC1CCC2(C(=O)O)CCC3(C)C(=CCC4C5(C)CC(O)C(O)C(C)(CO)C5C(O)CC43C)C2C1C (stereo not drawn)
inactive: OVCAR-5 ovarian 188% | OVCAR-4 ovarian 114% | SK-OV-3 ovarian 103% | IGROV1 ovarian 92.8% | OVCAR-3 ovarian 118% | NCI/ADR-RES ovarian 99.4% | T-47D breast 97% | BT-549 breast 114% | MDA-MB-435 melanoma 110% | SW-620 colon 107% | MCF7 breast; 10 µM 96.9% | HCT-116 colon 103%

CO[C@@]12[C@H](COC(N)=O)C3=C(C(=O)C(C)=C(N)C3=O)N1C[C@@H]1N[C@@H]12
active: MCF7 breast; 25 µM -17.6% and -61.3%

Cc1c(-c2ccccc2)[nH]c2ccccc12
inactive: OVCAR-8 ovarian 105% | OVCAR-5 ovarian 99% | OVCAR-4 ovarian 96.7% | IGROV1 ovarian 103% | OVCAR-3 ovarian 105% | HS 578T breast 102% | NCI/ADR-RES ovarian 105% | T-47D breast 92.4% | MDA-MB-435 melanoma 111% | SW-620 colon 99.3% | MCF7 breast; 10 µM 79.7% | HCT-116 colon 113% | HCC-2998 colon 102% | KM12 colon 103%

CC[C@@]1(OC(=O)CN(C)C)C(=O)OCc2c1cc1n(c2=O)Cc2cc3c(N)cccc3nc2-1
active: SK-OV-3 ovarian 2.84% | IGROV1 ovarian -3.28% | OVCAR-3 ovarian -34.2% | NCI/ADR-RES ovarian 5.59% | BT-549 breast -11.8% | MDA-MB-435 melanoma -44.7% | SW-620 colon 3.83% | MCF7 breast; 10 µM -1.34% | HCT-116 colon 0.716% | HCC-2998 colon -14.7%
inactive: OVCAR-8 ovarian 14.5% | OVCAR-5 ovarian 15.1% | OVCAR-4 ovarian 10.2% | HS 578T breast 62.5% | T-47D breast 13.3%

Cc1cc(Cl)ccc1NC(=O)/C(Cl)=C1/Sc2ccccc2NC1=O
inactive: OVCAR-5 ovarian 93.5% | OVCAR-4 ovarian 89.8% | SK-OV-3 ovarian 103% | IGROV1 ovarian 68.7% | OVCAR-3 ovarian 95.4% | HS 578T breast 122% | NCI/ADR-RES ovarian 87.6% | T-47D breast 50.3% | BT-549 breast 115% | MDA-MB-435 melanoma 99.7% | SW-620 colon 113% | MCF7 breast; 10 µM 70.8% | HCT-116 colon 76.7% | HCC-2998 colon 119%

COc1ccc2c(c1)[nH]c1c(/C=C/c3ccccc3)nccc12
inactive: OVCAR-5 ovarian 74.2% | OVCAR-4 ovarian 21.4% | SK-OV-3 ovarian 65.1% | OVCAR-3 ovarian 73.4% | HS 578T breast 70.4% | NCI/ADR-RES ovarian 53.4% | T-47D breast 43.7% | BT-549 breast 61.8% | MDA-MB-435 melanoma 85% | SW-620 colon 72.1% | MCF7 breast; 10 µM 65.7% | HCT-116 colon 29.9% | HCC-2998 colon 34.4%
active: IGROV1 ovarian -15.7%

NCc1c(O)ccc2ccccc12
inactive: OVCAR-8 ovarian 103% | OVCAR-5 ovarian 96.9% | OVCAR-4 ovarian 111% | SK-OV-3 ovarian 96.9% | IGROV1 ovarian 94.7% | OVCAR-3 ovarian 99.4% | HS 578T breast 94.5% | NCI/ADR-RES ovarian 103% | T-47D breast 98.3% | BT-549 breast 101% | MDA-MB-435 melanoma 103% | SW-620 colon 107% | MCF7 breast; 10 µM 95.3% | HCT-116 colon 102% | HCC-2998 colon 102% | KM12 colon 96%

S=C1SCN(CCc2ccccc2)CN1CCc1ccccc1
inactive: OVCAR-8 ovarian 100% | OVCAR-5 ovarian 112% | IGROV1 ovarian 105% | OVCAR-3 ovarian 116% | HS 578T breast 105% | NCI/ADR-RES ovarian 102% | T-47D breast 70.8% | BT-549 breast 129% | MDA-MB-435 melanoma 98.6% | SW-620 colon 89.4% | MCF7 breast; 10 µM 40.7% | HCT-116 colon 102% | HCC-2998 colon 101%

O=S(=O)(c1cc(Cl)ccc1O)c1cc(Cl)ccc1O
inactive: OVCAR-8 ovarian 83.7% | OVCAR-5 ovarian 116% | OVCAR-4 ovarian 85.3% | SK-OV-3 ovarian 78.4% | IGROV1 ovarian 83.5% | OVCAR-3 ovarian 78% | HS 578T breast 65.6% | NCI/ADR-RES ovarian 91.9% | T-47D breast 67% | MDA-MB-435 melanoma 93.4% | SW-620 colon 86.3% | MCF7 breast; 10 µM 92.9% | HCT-116 colon 77.1% | HCC-2998 colon 99.5%

Clc1c(Cl)c(Cl)c2c(nnn2C2CCCO2)c1Cl (stereo not drawn)
active: MCF7 breast; 100 µM 3.55% and -84.2%

O=C(CCc1ccccc1)ON1C(=S)C(c2ccccc2)(c2ccccc2)N=C1Sc1ccccc1
active: MCF7 breast; 100 µM 1.09% and 4.44%

C=C1N(C)c2ccc(Cl)cc2C1(C)C
inactive: OVCAR-8 ovarian 67.9% | OVCAR-5 ovarian 82.9% | OVCAR-4 ovarian 60.7% | SK-OV-3 ovarian 82% | OVCAR-3 ovarian 42.9% | HS 578T breast 49.8% | NCI/ADR-RES ovarian 95.8% | T-47D breast 33.7% | BT-549 breast 66.9% | MDA-MB-435 melanoma 77.1% | SW-620 colon 57.4% | MCF7 breast; 10 µM 89% | HCT-116 colon 17.2% | HCC-2998 colon 68.7% | KM12 colon 40.2%

Nc1nc(N)c2cc(Sc3ccc4ccccc4c3)ccc2n1
inactive: OVCAR-8 ovarian 34.8% | OVCAR-5 ovarian 50.5% | SK-OV-3 ovarian 62.3% | IGROV1 ovarian 27.8% | OVCAR-3 ovarian 38.8% | HS 578T breast 61.7% | NCI/ADR-RES ovarian 43.9% | T-47D breast 45.8% | BT-549 breast 67.4% | MDA-MB-435 melanoma 33.8% | SW-620 colon 18.9% | MCF7 breast; 10 µM 25.2% | HCT-116 colon 15.4%
active: HCC-2998 colon -39.4%

O=C(O)c1ccccc1.[Ag]
inactive: OVCAR-8 ovarian 96.8% | OVCAR-5 ovarian 102% | OVCAR-4 ovarian 95% | SK-OV-3 ovarian 109% | IGROV1 ovarian 116% | OVCAR-3 ovarian 113% | HS 578T breast 114% | NCI/ADR-RES ovarian 93.2% | T-47D breast 72.6% | BT-549 breast 99.4% | MDA-MB-435 melanoma 88.5% | MCF7 breast; 10 µM 96.4% | HCT-116 colon 96.8% | HCC-2998 colon 109%

— PubChem BioAssay (NCI)
